Data as given in PubChem BioAssay AID1159580 (chemical genetic matrix, 2015).
Several values for one entry are separate records, joined by “and”; a condition that tells them apart may be missing. Equal entries are not always repeated. Hit rate of the full screen: of about 5,500 compounds, about 2,000 (36%) were called active. Inconclusive results (about 18%) are left out. Cut-off read from the data, not from the text of the source: active = normalized growth mostly below about 0.91 (no sharp cut-off); inconclusive = no clear call, values can overlap the other calls; inactive = mostly above about 0.92. Some of the results follow.

Assay: chemical genetic growth profiling, strain panel (AID 1159580);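 note: tested at 20 µM; growth read once vehicle control cultures reached saturation at 30 °C; 1 = growth at the plate median or of vehicle wells; lower values mean less growth of the strain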
Conditions: S. cerevisiae deletion strains, growth OD

Measured: normalized growth

Cc1oncc1C(=O)Nc1ccc(C(F)(F)F)cc1
inactive: locus YAL013W, strain DEP1, stronger effect = lower value 1.03 and 0.94 | locus YAL021C, strain ccr4, stronger effect = lower value 1.05 | locus YAL026C, strain drs2, stronger effect = lower value 0.97 | locus YAL030W, strain snc1, stronger effect = lower value 0.979 | locus YAL040C, strain CLN3, stronger effect = lower value 0.918 | locus YBL061C, strain skt5, stronger effect = lower value 1.01 | locus YBR021W, strain FUR4, stronger effect = lower value 1.02 | locus YBR023C, strain chs3, stronger effect = lower value 0.979 | locus YBR171W, strain sec66, stronger effect = lower value 1.02 | locus YBR229C, strain ROT2, stronger effect = lower value 1.01 | locus YBR279W, strain paf1, stronger effect = lower value 1 | locus YCL011C, strain gbp2, stronger effect = lower value 0.919 | locus YCL016C, strain dcc1, stronger effect = lower value 0.981 | locus YCL029C, strain bik1, stronger effect = lower value 0.996 | locus YCL061C, strain MRC1 (second series), stronger effect = lower value 0.983 | locus YCL061C, strain MRC1, stronger effect = lower value 0.95 | locus YCL069W, strain vba3, stronger effect = lower value 0.982 | locus YCR088W, strain abp1, stronger effect = lower value 0.978 | locus YDL005C, strain med2, stronger effect = lower value 1.02 | locus YDL035C, strain GPR1, stronger effect = lower value 1.04 | locus YDL040C, strain nat1, stronger effect = lower value 0.99 | locus YDL074C, strain BRE1, stronger effect = lower value 1.01 | locus YDL101C, strain DUN1, stronger effect = lower value 1.02 | locus YDL134C, strain PPH21, stronger effect = lower value 1.04 | locus YDL185W, strain tfp1, stronger effect = lower value 0.993 | locus YDL192W, strain arf1, stronger effect = lower value 0.989 | locus YDR001C, strain nth1, stronger effect = lower value 0.986 | locus YDR069C, strain doa4, stronger effect = lower value 0.977 | locus YDR101C, strain arx1, stronger effect = lower value 0.991 | locus YDR137W, strain rgp1, stronger effect = lower value 1.03 | locus YDR150W, strain NUM1, stronger effect = lower value 1.01 | locus YDR162C, strain NBP2, stronger effect = lower value 1.03 | locus YDR195W, strain ref2 1.07 | locus YDR318W, strain mcm21, stronger effect = lower value 0.993 | locus YDR334W, strain swr1, stronger effect = lower value 0.991 | locus YDR335W, strain msn5, stronger effect = lower value 0.994 | locus YDR363W, strain ESC2, stronger effect = lower value 0.966 | locus YDR388W, stronger effect = lower value 1 | locus YDR392W, strain spt3, stronger effect = lower value 0.761 | locus YDR502C, strain sam2, stronger effect = lower value 0.996 | locus YEL003W, strain gim4, stronger effect = lower value 0.971 | locus YEL037C, strain rad23, stronger effect = lower value 1.01 | locus YEL061C, strain CIN8 (second series), stronger effect = lower value 0.998 | locus YEL061C, strain CIN8, stronger effect = lower value 1.01 | locus YER002W, strain NOP16, stronger effect = lower value 1.01 | locus YER015W, strain faa2, stronger effect = lower value 0.998 | locus YER016W, strain bim1, stronger effect = lower value 1.02 | locus YER110C, stronger effect = lower value 0.99 | locus YER111C, strain swi4, stronger effect = lower value 1.02 | locus YER155C, strain BEM2, stronger effect = lower value 1.03 | locus YER167W, strain BCK2, stronger effect = lower value 1.02 | locus YFR010W, strain ubp6, stronger effect = lower value 1.01 | locus YGL078C, strain dbp3, stronger effect = lower value 0.991 | locus YGL086W, strain mad1, stronger effect = lower value 0.989 | locus YGL167C, strain pmr1, stronger effect = lower value 1.01 | locus YGL173C, strain kem1, stronger effect = lower value 0.976 | locus YGL227W, strain vid30, stronger effect = lower value 0.97 | locus YGL248W, strain PDE1, stronger effect = lower value 1.02 | locus YGL253W, strain hxk2, stronger effect = lower value 0.997 | locus YGR078C, strain PAC10, stronger effect = lower value 1.02 | locus YGR135W, strain pre9, stronger effect = lower value 1 | locus YGR252W, strain gcn5, stronger effect = lower value 0.988 | locus YHR013C, strain ard1, stronger effect = lower value 1.13 | locus YHR027C, strain rpn1, stronger effect = lower value 0.992 | locus YHR030C, strain SLT2, stronger effect = lower value 1.02 | locus YHR079C, strain IRE1 (second series), stronger effect = lower value 0.98 | locus YHR094C, strain hxt1, stronger effect = lower value 0.99 | locus YHR129C, strain ARP1, stronger effect = lower value 1.01 | locus YHR142W, strain chs7, stronger effect = lower value 0.928 | locus YHR200W, strain rpn10, stronger effect = lower value 0.991 | locus YIL066C, strain RNR3, stronger effect = lower value 1.04 | locus YIL073C, strain SPO22, stronger effect = lower value 1 | locus YIL125W, strain kgd1, stronger effect = lower value 0.99 | locus YIR030C, strain dcg1, stronger effect = lower value 0.985 | locus YJL092W, strain hpr5, stronger effect = lower value 0.983 | locus YJL095W, strain BCK1 (second series), stronger effect = lower value 0.947 | locus YJL095W, strain BCK1, stronger effect = lower value 0.999 | locus YJL115W, strain asf1, stronger effect = lower value 1.01 | locus YJL134W, strain LCB3, stronger effect = lower value 1.02 | locus YJL154C, strain vps35, stronger effect = lower value 0.994 | locus YJL164C, strain tpk1, stronger effect = lower value 0.952 | locus YJL166W, strain qcr8, stronger effect = lower value 0.932 | locus YJL168C, strain set2, stronger effect = lower value 0.993 | locus YJL187C, strain SWE1 (second series), stronger effect = lower value 1.01 | locus YJR043C, strain POL32, stronger effect = lower value 1.05 | locus YKL009W, strain mrt4, stronger effect = lower value 0.997 | locus YKL068W, stronger effect = lower value 0.998 | locus YKL085W, strain MDH1 (second series), stronger effect = lower value 0.999 | locus YKL085W, strain MDH1, stronger effect = lower value 0.999 | locus YKL160W, strain elf1, stronger effect = lower value 0.96 | locus YKR001C, strain vps1, stronger effect = lower value 0.997 | locus YKR026C, strain gcn3, stronger effect = lower value 0.98 | locus YKR091W, strain srl3, stronger effect = lower value 0.995 | locus YLL001W, strain dnm1, stronger effect = lower value 0.954 | locus YLL026W, stronger effect = lower value 0.966 | locus YLL041C, strain sdh2, stronger effect = lower value 0.958 | locus YLR039C, strain RIC1, stronger effect = lower value 0.984 | locus YLR058C, strain SHM2, stronger effect = lower value 1.02 | locus YLR102C, strain apc9, stronger effect = lower value 0.983 | locus YLR221C, strain rsa3, stronger effect = lower value 0.962 | locus YLR258W, strain gsy2, stronger effect = lower value 0.947 | locus YLR262C, strain YPT6 (second series), stronger effect = lower value 1.03 | locus YLR262C, strain YPT6, stronger effect = lower value 1.01 | locus YLR268W, strain sec22, stronger effect = lower value 0.992 | locus YLR320W, strain mms22, stronger effect = lower value 0.889 | locus YLR330W, strain CHS5, stronger effect = lower value 1.02 | locus YLR342W, strain FKS1 (second series), stronger effect = lower value 1.04 | locus YLR342W, strain FKS1, stronger effect = lower value 0.952 | locus YLR357W, strain rsc2, stronger effect = lower value 0.947 | locus YLR370C, strain arc18, stronger effect = lower value 1.01 | locus YLR371W, strain rom2, stronger effect = lower value 0.982 | locus YLR384C, strain iki3, stronger effect = lower value 1 | locus YLR418C, strain cdc73, stronger effect = lower value 0.981 | locus YML016C, strain PPZ1, stronger effect = lower value 1.03 | locus YML032C, strain rad52, stronger effect = lower value 0.989 | locus YML120C, strain ndi1, stronger effect = lower value 0.979 | locus YML124C, strain tub3, stronger effect = lower value 0.988 | locus YMR058W, strain fet3, stronger effect = lower value 0.937 | locus YMR078C, strain ctf18, stronger effect = lower value 1 | locus YMR125W, strain sto1, stronger effect = lower value 0.984 | locus YMR129W, stronger effect = lower value 0.978 | locus YMR223W, strain ubp8, stronger effect = lower value 0.998 | locus YMR231W, strain pep5, stronger effect = lower value 1.01 | locus YMR263W, strain SAP30, stronger effect = lower value 1.02 | locus YMR307W, strain GAS1, stronger effect = lower value 1.16 and 0.976 | locus YNL067W, strain RPL9B, stronger effect = lower value 1 | locus YNL128W, strain TEP1, stronger effect = lower value 1.02 and 0.958 | locus YNL175C, strain NOP13, stronger effect = lower value 0.934 | locus YNL197C, strain WHI3, stronger effect = lower value 0.946 | locus YNL209W, strain ssb2, stronger effect = lower value 0.99 | locus YNL224C, strain SQS1, stronger effect = lower value 0.94 | locus YNL233W, strain BNI4, stronger effect = lower value 1 | locus YNL248C, strain rpa49, stronger effect = lower value 0.99 | locus YNL250W, strain rad50, stronger effect = lower value 0.98 | locus YNL271C, strain bni1, stronger effect = lower value 0.993 | locus YNL298W, strain CLA4, stronger effect = lower value 1.01 | locus YNL307C, strain MCK1, stronger effect = lower value 0.991 | locus YNL322C, strain KRE1 (second series), stronger effect = lower value 0.973 | locus YNR049C, strain mso1, stronger effect = lower value 0.992 | locus YNR052C, strain pop2, stronger effect = lower value 0.979 | locus YOL006C, strain TOP1, stronger effect = lower value 0.986 | locus YOL012C, strain htz1 1.17 | locus YOL147C, strain pex11, stronger effect = lower value 0.993 | locus YOR001W, strain rrp6, stronger effect = lower value 0.997 | locus YOR061W, strain CKA2, stronger effect = lower value 1.03 | locus YOR069W, strain VPS5, stronger effect = lower value 1.02 | locus YOR070C, strain gyp1, stronger effect = lower value 0.988 | locus YOR080W, strain dia2, stronger effect = lower value 1.01 | locus YOR083W, strain WHI5 (second series), stronger effect = lower value 0.891 | locus YOR083W, strain WHI5, stronger effect = lower value 0.952 | locus YOR106W, strain vam3, stronger effect = lower value 0.955 | locus YOR136W, strain idh2, stronger effect = lower value 0.982 | locus YOR144C, strain elg1, stronger effect = lower value 0.988 | locus YOR184W, strain ser1, stronger effect = lower value 1 | locus YOR265W, strain rbl2, stronger effect = lower value 0.979 | locus YOR270C, strain vph1, stronger effect = lower value 0.964 | locus YOR290C, strain snf2, stronger effect = lower value 0.957 | locus YOR316C, strain cot1, stronger effect = lower value 1 | locus YPL051W, strain arl3, stronger effect = lower value 0.987 | locus YPL055C, strain LGE1, stronger effect = lower value 1.02 | locus YPL078C, strain atp4, stronger effect = lower value 0.935 | locus YPL106C, strain sse1, stronger effect = lower value 0.972 | locus YPL240C, strain hsp82, stronger effect = lower value 0.992 | locus YPL241C, strain CIN2, stronger effect = lower value 1.01 and 0.971 | locus YPR119W, strain clb2, stronger effect = lower value 0.989 | locus YPR141C, strain kar3, stronger effect = lower value 0.991 | locus YPR163C, strain tif3, stronger effect = lower value 0.991 | locus YPR167C, strain met16, stronger effect = lower value 0.995 | strain wtn01, stronger effect = lower value 0.992
active: locus YBR009C, strain hhf1, stronger effect = lower value 0.901 | locus YBR231C, strain swc5, stronger effect = lower value 0.88 | locus YDR159W, strain sac3, stronger effect = lower value 0.754 | locus YDR297W, strain sur2, stronger effect = lower value 0.91 | locus YER155C, strain BEM2 (second series), stronger effect = lower value 0.733 | locus YGL240W, strain doc1, stronger effect = lower value 0.785 | locus YJL129C, strain trk1, stronger effect = lower value 0.869 | locus YLR027C, strain aat2, stronger effect = lower value 0.919 | locus YMR205C, strain PFK2, stronger effect = lower value 0.794 | locus YNL071W, strain lat1, stronger effect = lower value 0.858
